PHOSPHO1 block – PubChem AID 1565. recombinant PHOSPHO1, absorbance phosphatase assay. inhibition, % at 13.3 µM. actives 1.1% (n = 290,000); in the data active = inhibition above about 60%
Target sequence (Q8TCT1 whole entry, looked up): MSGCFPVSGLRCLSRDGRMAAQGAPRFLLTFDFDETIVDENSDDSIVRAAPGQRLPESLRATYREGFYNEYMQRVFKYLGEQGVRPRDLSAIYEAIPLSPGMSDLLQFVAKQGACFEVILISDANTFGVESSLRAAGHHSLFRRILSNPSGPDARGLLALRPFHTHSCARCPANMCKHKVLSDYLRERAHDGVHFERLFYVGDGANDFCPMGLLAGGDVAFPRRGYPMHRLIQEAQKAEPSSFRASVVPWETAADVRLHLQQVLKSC
esBAF inh – Bmi1 luciferase reporter increase in mESCs, primary screen, esBAF inhibitor project, mouse ES cells, Bmi1 luciferase knock-in, single point | AID 602393, 2012 | 24 h; 100% = twice the neutral-well signal | reporter increase, % at 12.5 µM | actives 2% (n = 350,000); in the data active = activation above about 40%; inconclusive = no clear call, values can overlap the other calls;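 also: a rise in the Bmi1 reporter signal indicates esBAF inhibition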
APOBEC3G inh – APOBEC3G DNA deaminase inhibitors, primary screen, biochemical, fluorescence, single-stranded DNA substrate, uHTS; DNA dC->dU-editing enzyme APOBEC-3G (Homo sapiens), Q9HC16; recombinant A3G, ssDNA deamination FAM/TAMRA fluorescence; inhibition, % at 20 µM; actives 0.28% (n = 330,000); AID 493012, 2011;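 active = inhibition of at least 40% at 20 µM, with no more than 30% in the related APOBEC3A deaminase screen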
Wnt act – Wnt/beta-catenin pathway activators, primary screen, cell-based, plate reader, single point; Wnt/beta-catenin reporter cell assay, activator; activation, % at 9.35 µM; actives 1.2% (n = 300,000); AID 743398, 2014; in the data active = activation above about 30%, passing the limit was not always enough; inconclusive = no clear call, values can overlap the other calls
MITF act – activators of MITF-driven TRPM1 promoter reporter, primary screen, cell-based, SK-MEL-5, luciferase, single point. actives 0.75% (n = 300,000). AID 588334, 2011. SK-MEL-5 TRPM1-promoter luciferase, 24 h; % of positive control, neutral wells = 0. activation, % at 12.5 µM;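 active = mean activation of at least 80% with every replicate also reaching 80%; inconclusive = mean reaches 80% but some replicate falls short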
A3A deaminase – APOBEC3A ssDNA deaminase inhibitors, primary screen, selectivity assay for APOBEC3G inhibitor project, biochemical, FAM/TAMRA oligo cleavage fluorescence | DNA dC->dU-editing enzyme APOBEC-3A (Homo sapiens), P31941 | recombinant A3A, FAM/TAMRA ssDNA deamination fluorescence | inhibition, % at 20 µM | actives 0.41% (n = 330,000);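 active = at least 40% inhibition at 20 µM here, with at most 30% in a related deaminase screen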
Target sequence (P31941 whole entry, looked up): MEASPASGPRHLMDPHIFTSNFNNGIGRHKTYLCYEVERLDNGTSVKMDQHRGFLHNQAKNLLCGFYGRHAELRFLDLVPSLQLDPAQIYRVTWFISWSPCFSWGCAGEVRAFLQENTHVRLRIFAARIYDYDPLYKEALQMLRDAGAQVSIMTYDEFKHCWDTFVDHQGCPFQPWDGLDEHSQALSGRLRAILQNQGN
Numbers stand for hits; n = inactive; u = inconclusive; x = no result given. Most compounds without a hit are left out; they make up all but 3.6% or so of the library.

SMILES | PHOSPHO1 block | esBAF inh | APOBEC3G inh | Wnt act | MITF act | A3A deaminase
CC(C)Cn1c(Cc2ccccc2)n[nH]c1=S | n | n | n | n | n | n
COc1ccc(C(=O)COC(=O)c2n[nH]c3ccccc23)c(OC)c1 | x | x | n | n | 96 | n
C[C@@H]1CN([C@H](C)CO)C(=O)c2cccc(NC(=O)Nc3ccc4c(c3)OCO4)c2O[C@H]1CN(C)Cc1ccc2c(c1)OCO2 | x | n | x | x | x | x
C/C(CC(=O)Nc1ccc([N+](=O)[O-])cc1)=N\NC(=O)c1ccccc1O | n | 45 | n | n | x | n
Cn1cccc1C(=O)OCC(=O)c1cc2ccccc2o1 | n | n | n | 34 | n | n
COC(=O)CSc1nc(N)c2c3c(sc2n1)CCCC3 | n | n | n | x | n | n
Nc1cccc(Oc2ccc3c(c2)C(=O)N(CC2CCCO2)C3=O)c1 (stereo unspecified) | n | 50 | n | n | n | n
CC(=O)C1=C(C)Nc2cc(C(F)(F)F)ccc2S1 | 96.2 | n | n | n | n | n
N#CCC(=O)Nc1ccc(C(=O)NNC(=S)NC2CCCCC2)cc1 | x | n | n | n | x | n
CCOC(=O)Cc1csc(NC(=O)c2ccc(C)o2)n1 | n | n | n | x | n | n
COc1ccc(CNC(=O)c2cccc(S(=O)(=O)N3CCN(C)CC3)c2)cc1 | n | x | n | n | n | n
O=C(Nc1nccs1)c1ccc2c(=O)n3c(nc2c1)CCCCC3 | n | 53 | n | n | n | n
O=C(N[C@H]1CC[C@H](CC(=O)N2CCc3ccccc3C2)O[C@H]1CO)C1CC1 | x | n | x | x | x | x
CCCCCC(=O)N/N=C(\C)c1ccc(NC(=O)c2ccco2)cc1 | n | n | n | x | n | n
Cc1cccc(-n2ncc3c(N4CCC(C)CC4)ncnc32)c1 | n | n | n | 38 | n | n
C/C(=N\Nc1nc(C)cc(-c2ccccc2)n1)c1ccccc1 | n | 63 | n | n | x | n
COC(=O)c1ccc(NC(=O)Nc2ccc(F)cc2F)cc1 | n | 79 | n | n | n | n
Nn1c(=O)c2ccccc2n2c(SCc3ccccc3)nnc12 | n | n | n | n | n | n
COc1ccc(C(=O)N[C@H](C(=O)Nc2nc3c(s2)CCCC3)C(C)C)cc1 | n | 65 | n | 38 | n | n
COCc1cc(C)nc(SCC(=O)Nc2ccc(C)c(C)c2)c1C#N | n | 43 | n | n | n | n
CCOC(=O)C1CCN(C(=O)c2ccc3c(c2)NC(=O)/C(=C/c2ccccc2)S3)CC1 | n | n | n | n | n | n
CC(Cc1ccco1)NC(=O)c1ccc(C(F)(F)F)cc1 (stereo unspecified) | n | n | n | n | 127.8 | n
CN1C(=O)c2cc(NC(=O)c3ccc(F)cc3)ccc2OC[C@@H]2O[C@@H](CC(=O)NC3CCC3)CC[C@@H]21 | x | n | x | x | x | x
CCO/C(C)=N/Oc1cnc2ccccc2c1 | x | 65.8 | x | n | x | x
Fc1ccc(-c2ccc3nccn3c2)cc1Cl | x | n | x | n | x | x
SMILES | PHOSPHO1 block | esBAF inh | APOBEC3G inh | Wnt act | MITF act | A3A deaminase
CCOC(=O)Cc1csc(NC(=O)c2ccc(Br)cc2)n1 | n | n | n | n | n | n
Cc1ccc(N/C=C2\CCCCC2=O)nc1 | n | n | n | n | n | n
O=C(Cc1csc(NC(=O)Nc2ccc(Cl)cc2)n1)NCc1cccnc1 | x | 45 | n | n | n | n
Cc1ccc(-c2nnn(CC(=O)N(CC(=O)NCC3CCCO3)c3ccc(F)c(Cl)c3)n2)o1 (stereo unspecified) | n | x | n | x | n | n
COc1ccc(NC(=O)Nc2ccc3c(c2)[C@@H]2C[C@@H](CC(=O)NCC4CC4)O[C@@H](CO)[C@@H]2O3)cc1 | x | n | x | x | x | x
CCC(=O)n1nc(-c2ccco2)nc1N | 66.8 | n | n | x | n | n
C[C@H]1CN([C@@H](C)CO)C(=O)Cc2cc(NC(=O)c3ccncc3)ccc2O[C@H]1CN(C)Cc1ccc(Oc2ccccc2)cc1 | x | n | x | x | x | x
COc1cc(OC)cc(C(=O)Nc2cc(C)on2)c1 | x | n | n | n | n | n
CC(=O)NC(NC(=S)Nc1ccc(N=Nc2ccccc2)cc1)C(Cl)(Cl)Cl (stereo unspecified) | n | n | n | 47 | x | n
Cc1nc(N)sc1-c1csc(N(C)c2ccc(O)cc2)n1 | 85 | 43 | n | n | n | n
COc1ccccc1CNC(=O)c1ccc2c(=O)n3c(nc2c1)CCCCC3 | 65 | n | n | n | n | n
CCCOc1ccc(C(=O)NC(=S)Nc2nc3ccccc3s2)cc1 | 85 | n | n | n | n | n
O=C(c1ccc(COc2ccc(F)cc2)o1)n1cccn1 | n | n | n | n | n | n
CCCN1[C@@H]2c3ccc(C4=CCCCC4)c(=O)n3C[C@@H]2[C@@H](CO)[C@@H]1C(=O)NCCCN(C)C | x | n | x | x | x | x
Cc1ccc(N=Nc2c(O)[nH]c3ccc(F)cc23)cc1 | n | x | n | n | x | n
COc1ccc2oc(=O)c(-c3nc4ccccc4o3)cc2c1 | n | x | n | 103.1 | n | n
COc1ccc(C(=S)NC2CCCCC2)cc1 | 88 | 50 | n | x | n | n
Cc1noc(C)c1NC(=O)N(C)C[C@H]1OCCCC[C@H](C)Oc2ccc(NS(C)(=O)=O)cc2C(=O)N([C@@H](C)CO)C[C@@H]1C | x | n | x | x | x | x
COc1ccccc1NC(=S)NNC(=O)c1cc(C)nn1C | 67 | n | n | x | n | n
C[C@@H]1CN([C@H](C)CO)C(=O)c2cc(NC(=O)Cc3ccccc3)ccc2O[C@@H](C)CCCCO[C@@H]1CN(C)S(C)(=O)=O | x | n | x | x | x | x
CCS/C(N)=N/N=C/c1cc(C)ccc1O | n | x | n | x | n | n
Cc1c(CC(=O)N2CCN(C(=O)C3COc4ccccc4O3)CC2)c(=O)oc2cc(O)ccc12 (stereo unspecified) | n | n | n | n | n | n
COc1ccc(Nc2nc(N)c([N+](=O)[O-])c(N3CCCC3)n2)cc1 | n | n | n | n | n | n
CCOC(=O)Cc1csc(NC(=O)c2ccc3ncsc3c2)n1 | n | 51.9 | n | n | n | n
CO[C@H]1CN(C)C(=O)c2ccc(NC(=O)C3CCCC3)cc2OC[C@@H](C)N(S(C)(=O)=O)C[C@@H]1C | x | n | x | x | x | x
O=C(CSc1nnc(-c2ccc(O)cc2)n1Cc1ccco1)c1ccccc1 | n | n | n | n | n | n
Cc1ccccc1OCC(=O)NNC(=O)Nc1ccccc1 | n | x | n | n | n | n
